According to PubChem BioAssay:
Active and inactive are the calls of the source.

Key:
[1] = system: Plasmodium falciparum Sir2 (PF13_0152, Sir2A); experiment: Plasmodium falciparum Sir2A binding compounds – biochemical, small-molecule microarray, 635 nm fluorescence, primary screen (AID 1098); conditions: fluorescence 635 nm, higher = more signal;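 further: score merges spot fluorescence intensity with its signal-to-noise ratio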
[2] = probe aDKK1 binding to arrayed compounds – biochemical, biotinylated probe, 635/667 nm fluorescence, primary screen (AID 1099); conditions: small-molecule microarray, higher = more signal;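 further: score merges 667nm spot fluorescence with signal to noise across triplicate slides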
[3] = probe aCHRDL2 binding to arrayed compounds – biochemical, biotinylated probe, 635/667 nm fluorescence, primary screen (AID 1100); conditions: small-molecule microarray, higher = more signal
[4] = change in splice reporter luminescence, either direction, cell-based, HEK293, spliceosome inhibition project, primary screen (AID 1101); conditions: HEK293 splicing luciferase reporter, 24 h, higher = more signal, called active from +8 up or from −8 down;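 further: HEK293 cells carrying a splicing-competent luciferase reporter gene; test concentration not given here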
[5] = target: Fibroblast growth factor 10 (Homo sapiens) (UniProt O15520); experiment: compounds binding fibroblast growth factor 10 – biochemical, small-molecule microarray, 635 nm fluorescence, primary screen (AID 1102); conditions: FGF10 binding, fluorescence 635 nm, higher = more signal
Chain of Fibroblast growth factor 10 (Homo sapiens) (O15520 whole entry, looked up): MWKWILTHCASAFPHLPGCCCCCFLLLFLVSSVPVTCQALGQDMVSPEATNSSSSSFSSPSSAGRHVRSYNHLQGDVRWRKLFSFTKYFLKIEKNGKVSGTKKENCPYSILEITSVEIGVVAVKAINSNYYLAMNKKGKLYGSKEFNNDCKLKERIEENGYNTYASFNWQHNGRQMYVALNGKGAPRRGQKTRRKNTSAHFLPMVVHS

[6] = system: glycogen synthase kinase-3 (GSK3A per assay name; protocol says GSK3B); experiment: compounds binding glycogen synthase kinase-3 – biochemical, small-molecule microarray, 635 nm fluorescence, GSK3A, primary screen (AID 1103); conditions: fluorescence 635 nm, higher = more signal; further: the record names both GSK3A and GSK3B
[7] = target: Epidermal growth factor receptor (Homo sapiens) (UniProt P00533); experiment: compounds binding epidermal growth factor receptor – biochemical, small-molecule microarray, 635 nm fluorescence, primary screen (AID 1104); conditions: EGFR binding, higher = more signal;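 further: score merges 667 nm emission intensity with spot signal to noise over triplicate slides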
Chain of Epidermal growth factor receptor (Homo sapiens) (P00533 whole entry, looked up): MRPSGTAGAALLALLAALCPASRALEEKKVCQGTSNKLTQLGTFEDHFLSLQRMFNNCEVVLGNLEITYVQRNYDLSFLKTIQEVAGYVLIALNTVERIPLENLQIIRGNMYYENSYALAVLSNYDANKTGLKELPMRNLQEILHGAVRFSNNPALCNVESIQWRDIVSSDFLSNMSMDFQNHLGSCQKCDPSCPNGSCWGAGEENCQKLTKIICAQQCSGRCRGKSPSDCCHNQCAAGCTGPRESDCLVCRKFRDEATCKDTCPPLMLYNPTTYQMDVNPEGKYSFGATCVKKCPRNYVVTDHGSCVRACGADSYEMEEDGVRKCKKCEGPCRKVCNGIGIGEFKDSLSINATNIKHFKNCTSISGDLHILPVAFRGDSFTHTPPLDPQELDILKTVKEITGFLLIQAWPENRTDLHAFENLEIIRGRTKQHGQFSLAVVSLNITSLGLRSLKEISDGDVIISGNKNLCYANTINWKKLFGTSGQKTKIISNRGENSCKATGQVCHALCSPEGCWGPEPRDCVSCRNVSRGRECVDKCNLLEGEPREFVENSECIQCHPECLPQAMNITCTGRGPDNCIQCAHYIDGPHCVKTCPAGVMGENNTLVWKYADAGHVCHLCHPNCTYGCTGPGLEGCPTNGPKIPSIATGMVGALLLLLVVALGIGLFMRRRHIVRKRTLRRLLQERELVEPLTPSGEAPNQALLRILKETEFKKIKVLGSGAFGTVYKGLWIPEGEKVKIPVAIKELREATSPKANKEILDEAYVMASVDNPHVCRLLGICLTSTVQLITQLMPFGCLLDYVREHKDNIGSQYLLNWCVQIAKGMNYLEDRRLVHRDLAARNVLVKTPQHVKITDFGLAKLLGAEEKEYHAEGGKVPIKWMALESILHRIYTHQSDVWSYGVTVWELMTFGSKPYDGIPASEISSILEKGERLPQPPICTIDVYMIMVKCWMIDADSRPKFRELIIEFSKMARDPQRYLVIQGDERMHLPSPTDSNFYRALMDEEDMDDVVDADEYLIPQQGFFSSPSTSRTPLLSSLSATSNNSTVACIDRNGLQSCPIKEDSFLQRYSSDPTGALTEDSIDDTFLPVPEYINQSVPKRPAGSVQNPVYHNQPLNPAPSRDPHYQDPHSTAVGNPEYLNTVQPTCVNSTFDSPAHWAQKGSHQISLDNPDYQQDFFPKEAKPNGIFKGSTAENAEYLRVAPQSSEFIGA

[8] = target: Follistatin-related protein 3 (Homo sapiens) (UniProt O95633); experiment: compounds binding follistatin-related protein 3 – biochemical, small-molecule microarray, 635 nm fluorescence, primary screen (AID 1105); conditions: FSTL3 binding, higher = more signal;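 further: score merges emission near 667 nm and signal to noise per printed spot across three slides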
Chain of Follistatin-related protein 3 (Homo sapiens) (O95633 whole entry, looked up): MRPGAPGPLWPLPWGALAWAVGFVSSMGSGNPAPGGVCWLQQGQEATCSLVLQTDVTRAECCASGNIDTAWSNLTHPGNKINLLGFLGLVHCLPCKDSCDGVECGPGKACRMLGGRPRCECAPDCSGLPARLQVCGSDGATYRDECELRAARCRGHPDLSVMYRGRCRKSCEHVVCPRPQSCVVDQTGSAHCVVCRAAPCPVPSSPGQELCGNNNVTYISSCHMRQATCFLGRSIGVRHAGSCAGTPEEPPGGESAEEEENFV

[9] = target: Dickkopf-related protein 1 (Homo sapiens) (UniProt O94907); experiment: small molecules binding DKK1 protein – biochemical, small-molecule microarray, 635 nm fluorescence scan, primary screen (AID 1106); conditions: higher = more signal;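 further: score merges emission near 667 nm with signal to noise over three replicate slides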
Chain of Dickkopf-related protein 1 (Homo sapiens) (O94907 whole entry, looked up): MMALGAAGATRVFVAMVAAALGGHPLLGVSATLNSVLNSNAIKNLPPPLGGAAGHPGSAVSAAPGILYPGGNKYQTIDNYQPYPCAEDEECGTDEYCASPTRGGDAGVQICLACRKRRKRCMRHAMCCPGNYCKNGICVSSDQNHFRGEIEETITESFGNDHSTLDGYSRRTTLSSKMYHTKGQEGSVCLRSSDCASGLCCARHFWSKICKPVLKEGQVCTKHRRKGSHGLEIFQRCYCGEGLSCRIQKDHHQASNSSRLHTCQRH

[10] = system: Inhibin beta A chain (activin A); experiment: small molecules binding activin A – biochemical, small-molecule microarray, 635 nm fluorescence scan, primary screen (AID 1107); conditions: INHBA, higher = more signal;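 further: mouse activin A protein probed at 4.33 µg/mL on printed slides; score merges bound-protein fluorescence near 667 nm with spot signal-to-noise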
[11] = system: Human papillomavirus type 1a protein E7 (residues 44-93); experiment: small molecules binding HPV E7 44-93 – biochemical, small-molecule microarray, residues 44-93, 635 nm fluorescence, primary screen (AID 1108); conditions: fluorescence 635 nm, higher = more signal;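 further: E7 fragment applied at 1 µg/mL in TBST for 1 h at 4 C; score combines spot fluorescence with its signal to noise ratio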
[12] = hepatitis C replication reporter changes, two-sided – Huh7 cells, luciferase reporter, HCV replication inhibitor project, primary screen (AID 1109); conditions: Huh7 HCV replicon luciferase reporter, 48 h; higher = more signal;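 further: huh7 hepatoma cells harbouring a luciferase neomycin HCV replicon reporter; luciferase luminescence as measure of HCV replicon replication; test concentration not given here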
[13] = target: Left-right determination factor 2 (Homo sapiens) (UniProt O00292); experiment: small molecules binding LEFTY2 protein – biochemical, small-molecule microarray, 635 nm fluorescence scan, primary screen (AID 1110); conditions: higher = more signal
Chain of Left-right determination factor 2 (Homo sapiens) (O00292 whole entry, looked up): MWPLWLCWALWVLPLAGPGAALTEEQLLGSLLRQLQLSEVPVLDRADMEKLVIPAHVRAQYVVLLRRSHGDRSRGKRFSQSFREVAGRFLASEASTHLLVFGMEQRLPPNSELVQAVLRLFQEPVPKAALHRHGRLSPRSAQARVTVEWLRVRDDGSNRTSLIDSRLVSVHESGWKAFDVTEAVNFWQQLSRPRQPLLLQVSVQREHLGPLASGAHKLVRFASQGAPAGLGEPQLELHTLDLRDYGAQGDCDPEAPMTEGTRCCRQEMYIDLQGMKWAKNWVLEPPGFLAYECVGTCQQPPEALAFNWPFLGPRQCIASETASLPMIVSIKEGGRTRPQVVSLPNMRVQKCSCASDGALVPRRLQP

[14] = target: Calmodulin-1 (Homo sapiens) (UniProt P0DP23); experiment: small molecules binding calmodulin-1 with EGTA – biochemical, small-molecule microarray, Cy5-labelled CALM1, profiling panel (AID 1111); conditions: Cy5-CALM1 binding fluorescence, higher = more signal;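 further: labelled calmodulin applied in Tris saline Tween buffer holding calcium plus EGTA and DTT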
[15] = target: Calmodulin-1 (Homo sapiens) (UniProt P0DP23); experiment: small molecules binding Ca-loaded calmodulin-1 – biochemical, small-molecule microarray, Cy5-labelled CALM1, plus calcium, artefact control for SMM control-protein annotation, profiling panel (AID 1112); conditions: Cy5-CALM1 binding fluorescence, higher = more signal;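 further: score merges spot fluorescence with signal to noise from triplicate slides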
[16] = probe aWnt5a binding to arrayed compounds – biochemical, biotinylated probe, 635/667 nm fluorescence, primary screen (AID 1113); conditions: small-molecule microarray, higher = more signal;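 further: score merges 667 nm fluorescence intensity with signal-to-noise per printed feature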
[17] = probe aShh binding to arrayed compounds – biochemical, biotinylated probe, 635/667 nm fluorescence, primary screen (AID 1114); conditions: small-molecule microarray, higher = more signal;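 further: probe is biotin-labelled aShh protein from a stem cell growth factor screen; measures binding of labelled protein to compounds printed on the slide; score merges feature fluorescence at 667 nm with signal-to-noise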
[18] = probe aNog binding to arrayed compounds – biochemical, biotinylated probe, 635/667 nm fluorescence, primary screen (AID 1115); conditions: small-molecule microarray, higher = more signal;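 further: probe is biotinylated aNog protein used at 0.15 µg/mL for 1 h at 4 C; z-score combines 667 nm fluorescence of each spot with its signal to noise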
[19] = target: Torsin-1A-interacting protein 1 (Homo sapiens) (UniProt Q5JTV8); experiment: compound microarray binding of lysate hLAP1 – cell lysate, small-molecule microarray, COS7 lysate, 635/667 nm fluorescence, primary screen (AID 1116); conditions: 635 nm fluorescence, higher = more signal
Chain of Torsin-1A-interacting protein 1 (Homo sapiens) (Q5JTV8 whole entry, looked up): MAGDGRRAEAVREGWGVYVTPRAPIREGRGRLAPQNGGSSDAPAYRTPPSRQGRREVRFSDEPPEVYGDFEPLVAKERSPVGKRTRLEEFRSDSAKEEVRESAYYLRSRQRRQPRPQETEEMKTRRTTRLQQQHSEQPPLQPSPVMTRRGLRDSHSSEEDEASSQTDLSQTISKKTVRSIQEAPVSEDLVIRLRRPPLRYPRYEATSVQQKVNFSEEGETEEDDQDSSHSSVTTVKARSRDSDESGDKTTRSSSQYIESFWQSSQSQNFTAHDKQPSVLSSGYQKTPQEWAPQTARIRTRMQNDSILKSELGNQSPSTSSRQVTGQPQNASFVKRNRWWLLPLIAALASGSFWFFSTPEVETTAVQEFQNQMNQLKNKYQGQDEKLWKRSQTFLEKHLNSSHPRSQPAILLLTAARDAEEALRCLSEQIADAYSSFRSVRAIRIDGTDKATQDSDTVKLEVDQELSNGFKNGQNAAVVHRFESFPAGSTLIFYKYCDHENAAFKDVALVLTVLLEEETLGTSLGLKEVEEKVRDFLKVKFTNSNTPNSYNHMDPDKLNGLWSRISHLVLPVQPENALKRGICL

[20] = target: Alpha-bungarotoxin (Bungarus multicinctus) (UniProt P60615); experiment: compounds binding labelled alpha-BTX control protein – biochemical, small-molecule microarray, Alexa647 label, 635/667 nm fluorescence, artefact control for SMM control protein annotation, profiling panel (AID 1117); conditions: alpha-BTX-A647 binding fluorescence, higher = more signal
Chain of Alpha-bungarotoxin (Bungarus multicinctus) (P60615 whole entry, looked up): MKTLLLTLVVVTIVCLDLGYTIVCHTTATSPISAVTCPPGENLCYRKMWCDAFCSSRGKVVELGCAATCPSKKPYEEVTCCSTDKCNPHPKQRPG

Row | SMILES | composite z-score [1] | composite z-score [2] | composite z-score [3] | z-score [4] | composite z-score [5] | composite z-score [6] | composite z-score [7] | composite z-score [8] | composite z-score [9] | composite z-score [10] | composite z-score [11] | z-score [12] | composite z-score [13] | composite z-score [14] | composite z-score [15] | composite z-score [16] | composite z-score [17] | composite z-score [18] | composite z-score [19] | composite z-score [20]
1 | [N-]=[N+]=NCc1ccccc1C[C@@]1(C(=O)N2CCOCC2)N=C(c2ccc(OCCCO)cc2)O[C@@H]1c1ccccc1N=[N+]=[N-] | 1.45 | 1.41 | 1.31 | -0.531 (inactive) | 1.42 | 0.683 | -0.11 | 0.436 | -0.433 | 1.32 | 0.425 | -1.14 | -0.139 | 2.15 | 1.13 | 0.208 | 0.412 | 1.64 | 1.74 | 2.84
2 | C[C@H]1C2[C@H](Cc3ccccc3)NC(=O)[C@]23C(=O)N[C@H](Cc2ccccc2)C(=O)N[C@@H](Cc2ccccc2)C(=O)NC/C=C\C/C=C/C3[C@@H]2O[C@]12C (stereo not given in full) | 0.0468 | -0.315 | -0.202 | -0.148 (inactive) | 0.345 | -0.256 | -0.228 | 0.223 | 0.409 | 1.16 | -0.767 | -0.204 | 0.419 | -0.297 | -0.348 | -0.199 | -0.0553 | 0.471 | 0.86 | -0.506
3 | C=CCC(OC(C)=O)[C@@H]1[C@@H](N(Cc2ccc(-c3ccccc3)cc2)C(=O)c2ccc(-c3ccccc3)cc2)c2cc(OCCCO)ccc2N1C(=O)Cc1ccc(OC)cc1 (stereo not given in full) | -0.322 | 0.0651 | 0.026 | -0.792 (inactive) | 0.035 | -0.0305 | -0.25 | 0.491 | -0.345 | 1.28 | 0.273 | -1.57 | 0.241 | 0.165 | 0.229 | 0.164 | 0.011 | 0.0921 | -0.209 | 0.265
4 | CC(C)N1CC=CC23O[C@@H]4/C=C\CCCOC(=O)C4[C@H]2C(=O)N(CCO)[C@@H]3C1=O (stereo not given in full) | 1.01 | 0.155 | 0.677 | -1.84 (inactive) | -0.363 | -0.456 | -1.02 | -0.516 | -1.08 | 1.45 | -0.526 | -0.648 | -0.999 | -0.428 | -0.793 | -0.188 | -0.0769 | -0.0624 | 2.9 | -0.493
5 | COCC(=C=CC[C@H](O)c1ccc(OCCO)cc1)C[C@H](O)c1ccccn1 | 0.338 | -0.169 | -0.201 | 0.0572 (inactive) | -0.198 | 0.208 | -0.829 | -0.293 | -0.326 | 0.403 | 0.131 | -0.932 | -0.454 | -0.581 | -0.705 | -0.186 | 0.235 | 0.0516 | 0.925 | -0.458
6 | COc1cccc([C@@H]2[C@@H](C)CC[C@H]3C(=O)N4[C@H](c5cccc(OC)c5)[C@@H](C)CC[C@H]4C(=O)N23)c1 | 0.168 | -0.271 | -0.521 | -1.59 (inactive) | 0.614 | 0.802 | 0.518 | 0.75 | 0.558 | -0.185 | 0.27 | 0.533 | 0.767 | -0.2 | -0.781 | -0.0853 | -0.2 | -0.0611 | 0.37 | 0.452
7 | CCCC[C@@H]1C[C@H]1[C@@H](NC(=O)c1cccs1)c1ccc(Cl)cc1 | 0.509 | 0.517 | 0.943 | -2.23 (inactive) | -1.5 | -1.13 | -1.34 | -2.23 | -1.75 | 0.269 | -0.416 | -1.27 | -1.19 | 0.27 | 0.696 | 0.0095 | -0.0578 | 0.46 | -0.939 | -1.37
8 | C=C[C@H](OC)[C@@H](OC(=O)Nc1ccc(SC)cc1)c1ccc(O)c(F)c1 | 1.03 | -0.145 | 0.0453 | -1.97 (inactive) | 1.01 | 0.0309 | -0.133 | 0.264 | -0.39 | -0.433 | 0.998 | 3.8 | -0.367 | 0.0665 | -0.0093 | -0.0486 | 0.0008 | -0.443 | 1.31 | 0.358
9 | COc1cc2c(cc1OC)CN(C(=O)[C@H]1[C@@H]3C(=O)O[C@@H](c4ccccc4)[C@@H](c4ccccc4)N3[C@@H](c3ccccc3OCCO)[C@]13C(=O)Nc1ccc(C#CC4(O)CCCCCC4)cc13)CC2 | 1.6 | 0.329 | 0.453 | -1.16 (inactive) | 1.06 | 1.3 | 0.525 | 0.564 | 0.693 | 0.113 | -0.178 | -2.36 | 0.519 | 1.16 | -0.407 | 0.0676 | 0.0684 | -0.356 | 1.02 | 1.83
10 | CCOC(=O)C[C@H]1[C@H](OC(=O)Cc2ccc3c(c2)OCO3)[C@@H](NC(=O)CC(C)C)c2cc(OCCCO)ccc2N1C(=O)c1ccccc1 | 0.899 | -0.095 | -0.533 | -1.6 (inactive) | 0.723 | 0.263 | 0.369 | 0.321 | 0.451 | 0.643 | 0.338 | 0.0689 | 0.371 | -0.278 | -0.215 | -0.0478 | 0.081 | 0.161 | 0.662 | 0.111
11 | COc1ccc(C(O)C2C=CC3C(=O)N(C)C(=O)C3N2N2CCCCC2)cc1OCc1ccccc1 (stereo not given) | 0.774 | 1.1 | 0.851 | 0.379 (inactive) | 0.26 | 0.636 | -0.001 | 0.371 | -0.622 | 0.986 | 1.34 | 0.421 | 0.0446 | 0.747 | 0.738 | 0.0391 | 0.462 | 1.63 | 0.68 | 1.87
12 | O=C1c2ccccc2[C@](Cc2ccccc2I)(C(=O)NCc2ccccc2)[C@H](c2ccc(CO)cc2)N1Cc1ccccc1C(F)(F)F | 0.74 | 0.606 | 1.11 | -0.984 (inactive) | -0.881 | -1.42 | -1.39 | -1.27 | -2.07 | 0.623 | -0.32 | 0.344 | -1.38 | -0.027 | 0.988 | -0.148 | -0.0146 | 1.06 | -0.08 | -0.442
13 | [N-]=[N+]=NCc1ccccc1C[C@]1(C(N)=O)N=C(c2ccc(OCCCO)cc2)O[C@H]1c1ccccc1CN=[N+]=[N-] | 1.49 | 1.51 | 1.29 | -1.63 (inactive) | 0.72 | 0.265 | -0.37 | 0.186 | -0.9 | 1.41 | 0.842 | -2.34 | -0.854 | 1.98 | 1.12 | 0.0286 | 0.84 | 0.653 | 1.32 | 1.56
14 | CC(=O)NCCCC[C@@H]1NC(=O)[C@H]2C[C@@H](C(=O)NCCCCCCN(C)C)[C@@H](c3cccc(OCCO)c3)N2C1=O | 1.5 | 0.822 | 0.649 | 0.567 (inactive) | 1.39 | 1.36 | 1.64 | 1.1 | 1.77 | 0.298 | 1.37 | 1.33 | 1.45 | -1.81 | -1.32 | -0.0185 | 0.323 | -0.0083 | 2.25 | 1.41
15 | COc1ccc([Si](C)(C)[C@@H]2[C@@H](CCO)O[C@]3(C(=O)N(Cc4ccccc4)c4ccccc43)[C@H]2C)cc1 | 0.183 | -0.18 | -0.455 | -0.535 (inactive) | 0.633 | 0.16 | 0.187 | 0.174 | 0.104 | -0.0249 | 0.566 | -1.84 | 0.224 | 0.398 | 0.49 | -0.148 | -0.217 | 0.202 | 0.526 | 0.124
16 | COc1cc(Cc2cc3c(c(CCc4ccccc4)n2)[Si](C(C)C)(C(C)C)OC3)cc(OC)c1OC | -0.132 | -0.106 | -0.471 | -0.212 (inactive) | 0.367 | -0.034 | 0.0831 | 0.499 | 0.164 | 0.679 | -0.0207 | -2.14 | 0.131 | -0.358 | -0.182 | -0.156 | 0.0796 | -0.158 | -0.214 | -0.044
17 | CN(C)C(=O)[C@@]1(Cc2ccccc2N=[N+]=[N-])N=C(c2ccc(OCCCO)cc2)O[C@H]1c1ccccc1CN=[N+]=[N-] | 1.68 | 1.22 | 1.3 | -0.636 (inactive) | 0.689 | 1.21 | 0.0256 | 0.482 | 0.4 | 0.676 | 0.646 | -2.12 | 0.048 | 2.51 | 1.22 | 0.13 | 0.721 | 1.78 | 3.11 | 2.96
